Consider 17 compounds from PubChem BioAssay (NCATS).

Inconclusive results are not listed. A number with no mark means an inactive call. Activity calls are given as the source filed them. Calls follow the shape of the dose curve; as a rule, active = well fitted inhibition curve with a large enough effect; inconclusive = small, poorly fitted or top-dose-only effect; inactive = flat fitted curve, though single readings scatter.
Potency is read from the fitted curve at half-maximal effect.

This experiment relates to ICS. The experiment is described as follows: qHTS profiling for inhibitors of Plasmodium falciparum proliferation (AID 504749). Also: nearly all actives have a fitted effect of over 60% in size.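 As to activity, negative = inhibition: 0% = DMSO vehicle and full inhibition = artemisinin control.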 The conditions noted are these: P. falciparum in erythrocytes, SYBR Green DNA, 72 h; series mostly up to 28.7 µM; activity, negative = inhibition: at the top concentration. The essentials:
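SYBR Green fluorescence (ex 485 nm, em 535 nm) reports parasite DNA after 72 h compound exposure of infected red cells at 0.3% parasitemia, 2.5% hematocrit; signal normalized to 0.29 uM artemisinin and vehicle wells.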
In general terms: Quantitative high-throughput screening tests each substance at several concentrations.
For the compound `COc1cc(O)c(C(=O)c2ccccc2)cc1S(=O)(=O)O`, the Potency was 3.55 µM (active).

As to `COc1ccc(C(=O)c2ccccc2)c(O)c1`, the Potency is 2.82 µM (active).

With `COc1ccc(C(=O)c2ccccc2O)c(O)c1`, the Potency was 2.51 µM (active).

For `NCc1ccccc1Sc1ccccc1CO`, the Potency is 8.91 µM (active).

As for `C#C[C@]1(OC(C)=O)CC[C@H]2[C@@H]3CCC4=C/C(=N/O)CC[C@@H]4[C@H]3CC[C@@]21CC`, the “activity, negative = inhibition” value was -7.87%.

In the case of `CN(C)CCN1C(=O)c2ccccc2N(C)c2ccccc21`, the “activity, negative = inhibition” value was -26.3%.

`COc1cc([C@H]2Oc3cc([C@H]4Oc5cc(O)cc(O)c5C(=O)[C@@H]4O)ccc3O[C@@H]2CO)ccc1O`: the Potency is 8.91 µM (active).

As to `Cc1ncc(CO)c(C=O)c1O`, the “activity, negative = inhibition” value is 7.47%.

Consider `O=C(O)CCc1nc2ccccc2[nH]1`, for which the “activity, negative = inhibition” value is -97.6%.

As for `CCOc1ccccc1OCCN[C@H](C)Cc1ccc(OC)c(S(N)(=O)=O)c1`, the “activity, negative = inhibition” value was -5.3%.

For the compound `CC(=O)O[C@]1(C(C)=O)CC[C@H]2[C@@H]3C=C(Cl)C4=CC(=O)CC[C@]4(C)[C@H]3CC[C@@]21C`, the Potency is 10 µM (active).

On to `CCOC(=O)Nc1ccc2c(c1)N(C(=O)CCN1CCOCC1)c1ccccc1S2`, for which the “activity, negative = inhibition” value is -25.6% [at 12.8 µM].

As for `O=C(CN1CCN(Cc2ccc3c(c2)OCO3)CC1)N1c2ccccc2Sc2ccccc21`, the Potency is 10 µM (active).

For the compound `CCC(C(=O)OCCOCCN(CC)CC)c1ccccc1` (configuration not stated), the “activity, negative = inhibition” value was -10.5%.

Consider `O=C(NC1CCN(CCc2c[nH]c3ccccc23)CC1)c1ccccc1`, for which the Potency was 8.91 µM (active).

As to `NC(=O)C1(N2CCCCC2)CCN(CCCC(=O)c2ccc(F)cc2)CC1`, the “activity, negative = inhibition” value was -19.5%.

With `CN1CCN(C2=Nc3ccccc3Sc3ccc(Cl)cc32)CC1`, the Potency was 11.2 µM (active).
